This passage reports growth results from PubChem BioAssay (NCI).

The panel holds about 83,000 compounds, 20% with a hit somewhere; the sample as a whole holds those more often.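 Negative percent growth values reflect cell death: -40 means 40% of the cells present at the start died, and -100 means all died.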 Values without a mark were called inactive. Active and inactive are the calls of the source. The calls were made as follows: active = growth percent below 10; inactive = the rest.

Among the test systems are SR leukemia; RPMI-8226 leukemia; OVCAR-8 ovarian; OVCAR-5 ovarian; OVCAR-4 ovarian; SK-OV-3 ovarian; IGROV1 ovarian; OVCAR-3 ovarian; HS 578T breast; NCI/ADR-RES ovarian; T-47D breast; BT-549 breast; MDA-MB-435 melanoma; SW-620 colon; MCF7 breast; HCT-116 colon; HCC-2998 colon; KM12 colon.
What all share (assay): NCI-60 one-dose screen, 48 h (100 = growth as untreated, 0 = no growth, -100 = all killed)
Common to all, as to settings: 10 µM

Turning to `CCN(CC)c1ccc(/C=C/C2=[N+](C)c3ccccc3C2(C)C)c(C)c1`, the growth was -14.6% (active) in the experiment with SR leukemia; -25.7% (active) in the experiment with RPMI-8226 leukemia; 8.1% (active) in the experiment on OVCAR-8 ovarian; 30.6% with OVCAR-5 ovarian; 18.4% with OVCAR-4 ovarian; -6.99% (active) with SK-OV-3 ovarian. Also, the growth in the experiment with IGROV1 ovarian was 31.8%; in the experiment on OVCAR-3 ovarian, 8.86% (active); in the experiment on HS 578T breast, 41.8%; with NCI/ADR-RES ovarian, 33.4%; with T-47D breast it was -0.932% (active); with BT-549 breast it was -13.2% (active). Moreover, the growth in the experiment on MDA-MB-435 melanoma was -13.7% (active); with SW-620 colon, 18.7%; in the experiment on MCF7 breast, 3.87% (active); with HCT-116 colon, 5.94% (active); in the experiment on HCC-2998 colon it was 23.3%; with KM12 colon, -34.7% (active).
On to `CCNC1(NC#N)CCCCC1`, for which the growth with SR leukemia was 103%; with RPMI-8226 leukemia, 101%; with OVCAR-8 ovarian, 84.4%; with OVCAR-5 ovarian, 116%; in the experiment on OVCAR-4 ovarian it was 113%; in the experiment on SK-OV-3 ovarian, 104%. In addition, the growth was 115% in the experiment on IGROV1 ovarian; 109% in the experiment with OVCAR-3 ovarian; 103% in the experiment with HS 578T breast; 101% with NCI/ADR-RES ovarian; 104% in the experiment with T-47D breast; 110% in the experiment on BT-549 breast. Moreover, the growth was 97.7% with MDA-MB-435 melanoma; 104% in the experiment with SW-620 colon; 104% in the experiment with MCF7 breast; 103% in the experiment with HCT-116 colon; 96.2% in the experiment with HCC-2998 colon; 105% in the experiment with KM12 colon.
With `CCc1ccc(-c2nnc(COc3ccc(-c4nc5ccccc5[nH]4)cc3OC)o2)cc1`, the growth with SR leukemia is -8.81% (active); with RPMI-8226 leukemia, 52.1%; with OVCAR-8 ovarian, 40.9%; in the experiment with OVCAR-5 ovarian, 96.6%; in the experiment on OVCAR-4 ovarian, -36.2% (active); in the experiment with SK-OV-3 ovarian, 100%. The growth is 53.6% with IGROV1 ovarian; 4.63% (active) in the experiment with OVCAR-3 ovarian; 14.4% in the experiment with HS 578T breast; 69.2% with NCI/ADR-RES ovarian; 87.9% with T-47D breast; 51.7% in the experiment with BT-549 breast. Further, the growth in the experiment with MDA-MB-435 melanoma was 56.7%; in the experiment with SW-620 colon, 58.1%; in the experiment on MCF7 breast, 33.5%; in the experiment with HCT-116 colon, 28.9%; in the experiment with HCC-2998 colon, 81.6%; in the experiment on KM12 colon, 58%.
`c1ccc(CC(NCCNC(Cc2ccccc2)c2ccccc2)c2ccccc2)cc1` (configuration not stated): the growth is -33.7% (active) in the experiment with SR leukemia; -41.1% (active) in the experiment with RPMI-8226 leukemia; 22.5% in the experiment with OVCAR-8 ovarian; 55.2% with OVCAR-5 ovarian; 35.6% in the experiment on OVCAR-4 ovarian; 84% in the experiment on SK-OV-3 ovarian. Also, the growth is 36.4% in the experiment with IGROV1 ovarian; 22.9% with OVCAR-3 ovarian; 73.4% with HS 578T breast; 38.8% with NCI/ADR-RES ovarian; 13.9% with T-47D breast; 56.6% in the experiment with BT-549 breast. The growth in the experiment with MDA-MB-435 melanoma was 38%; with SW-620 colon it was 5.83% (active); in the experiment on MCF7 breast, -7.95% (active); with HCT-116 colon, -25.3% (active); in the experiment on HCC-2998 colon, 3.25% (active); in the experiment with KM12 colon, 16.3%.
With `O=C1/C(=C/c2ccc([N+](=O)[O-])s2)Oc2ccc(Cl)cc21`, the growth in the experiment with SR leukemia is 1.07% (active); in the experiment with RPMI-8226 leukemia it was 0.77% (active); in the experiment on OVCAR-8 ovarian, 1.27% (active); with OVCAR-5 ovarian, -80.6% (active); in the experiment on OVCAR-4 ovarian, -76.5% (active); in the experiment on SK-OV-3 ovarian it was 7.47% (active). The growth in the experiment on IGROV1 ovarian was -67.9% (active); in the experiment on OVCAR-3 ovarian, -68.8% (active); in the experiment with HS 578T breast, 17.6%; in the experiment on NCI/ADR-RES ovarian, 4.88% (active); with T-47D breast, -34.9% (active); in the experiment on BT-549 breast, -67.1% (active). Besides, the growth with MDA-MB-435 melanoma was -60.4% (active); in the experiment with SW-620 colon it was -64.4% (active); with MCF7 breast, -26.7% (active); in the experiment on HCT-116 colon, -52.7% (active); in the experiment on HCC-2998 colon, -74.8% (active); with KM12 colon, -53.3% (active).
For the molecule `COc1cc(/C=C/C(=O)c2cc(-c3ccc(F)cc3)ccc2O)cc(OC)c1OC`, the growth in the experiment with SR leukemia is 49.9%; in the experiment with RPMI-8226 leukemia, 7.24% (active); in the experiment on OVCAR-8 ovarian it was 66.7%; in the experiment on OVCAR-5 ovarian it was 97.5%; with OVCAR-4 ovarian, 68.3%; in the experiment with SK-OV-3 ovarian it was 89.5%. The growth in the experiment with IGROV1 ovarian is 84.1%; with OVCAR-3 ovarian, 82.4%; in the experiment with HS 578T breast, 86%; in the experiment on NCI/ADR-RES ovarian, 72.1%; with T-47D breast, 42.1%; with BT-549 breast it was 88%. For the same molecule, the growth in the experiment with MDA-MB-435 melanoma is 70.7%; with SW-620 colon, 80.9%; in the experiment with MCF7 breast, 68.6%; in the experiment with HCT-116 colon it was 60%; with HCC-2998 colon, 93.1%; with KM12 colon, 86%.
Consider `CN(C)CCCN(Cc1ccccc1O)C(=S)Nc1ccc(Cl)cc1`, for which the growth with SR leukemia is 95%; in the experiment on RPMI-8226 leukemia it was 93.5%; in the experiment on OVCAR-8 ovarian it was 98.2%; in the experiment with OVCAR-5 ovarian, 110%; in the experiment on OVCAR-4 ovarian, 111%; in the experiment on SK-OV-3 ovarian, 107%. Also, the growth is 106% in the experiment on IGROV1 ovarian; 112% in the experiment on OVCAR-3 ovarian; 89% in the experiment on HS 578T breast; 104% with NCI/ADR-RES ovarian; 93.4% with T-47D breast; 105% with BT-549 breast. In addition, the growth in the experiment on MDA-MB-435 melanoma was 109%; in the experiment on SW-620 colon, 100%; in the experiment with MCF7 breast, 99%; with HCT-116 colon, 108%; in the experiment on HCC-2998 colon it was 83.4%; in the experiment with KM12 colon it was 105%.
As to `COc1cc(Cl)cc(-c2nn(-c3cccc(NC(=O)Nc4cccc(C(F)(F)F)c4)c3)cc2-c2ccncc2)c1`, the growth is -13.5% (active) in the experiment with SR leukemia; -14.2% (active) in the experiment on RPMI-8226 leukemia; -12.3% (active) in the experiment on OVCAR-8 ovarian; 34.1% in the experiment on OVCAR-5 ovarian; 3.28% (active) in the experiment on OVCAR-4 ovarian; 14.2% in the experiment on SK-OV-3 ovarian. Moreover, the growth in the experiment on IGROV1 ovarian is 28.8%; in the experiment on OVCAR-3 ovarian, -0.412% (active); in the experiment on HS 578T breast, 23.1%; with NCI/ADR-RES ovarian it was 3.58% (active); in the experiment with T-47D breast it was -0.45% (active); in the experiment with BT-549 breast it was 12.9%. In addition, the growth was -20.9% (active) in the experiment with MDA-MB-435 melanoma; 11.2% with SW-620 colon; 0.3% (active) in the experiment with MCF7 breast; 5.07% (active) with HCT-116 colon; 19% in the experiment with HCC-2998 colon; 9.81% (active) with KM12 colon.
Regarding `CC(=O)CS(C)(=O)=O`, the growth in the experiment with SR leukemia was 94.8%; in the experiment on RPMI-8226 leukemia, 105%; in the experiment on OVCAR-8 ovarian it was 105%; in the experiment on OVCAR-5 ovarian it was 102%; in the experiment with OVCAR-4 ovarian, 112%; in the experiment with SK-OV-3 ovarian, 104%. The growth in the experiment with IGROV1 ovarian is 108%; with OVCAR-3 ovarian, 111%; in the experiment with HS 578T breast it was 107%; in the experiment on NCI/ADR-RES ovarian, 109%; with T-47D breast, 109%; in the experiment on BT-549 breast it was 109%. For the same molecule, the growth with MDA-MB-435 melanoma was 106%; in the experiment on SW-620 colon it was 102%; with MCF7 breast, 105%; in the experiment with HCT-116 colon, 107%; in the experiment on HCC-2998 colon, 102%; with KM12 colon, 114%.
